Reference: the supplement of paper PMC10849652
The full data set covers some 7,900 targets. This sample favours those with a hit. About 0.6% of all pairs of compound and target were hits. A number with no mark means an inactive call.

Experiments:
Assay in all cases: log2 fold change, soluble protein after heating vs DMSO (PISA); higher = thermal stabilisation; K562 cells, 10 uM, 30 min; active = over 0.2 and 3.5 SD of the protein, either way, in both replicates (recomputed)
[1] = compound: CC1=C(C=C(C=C1)NC(=O)C2=CC(=CC=C2)C(C)(C)C#N)NC3=CC4=C(C=C3)N=CN(C4=O)C
In short: (§1)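 K562 cells at 2×10^6 cells/mL were treated with 10 μM compound for 30 min. Aliquots were heated for 3 min across 48°C-58°C, pooled, and extracted in PBS with 0.5% NP-40 at 4°C; soluble protein was the supernatant after 21,000xg for 90 min. Soluble protein was quantified by TMTpro 16plex LC-MS/MS with channel sums equalised, and reported as log2 fold change in thermal stability against DMSO controls, with values from duplicates.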

[2] = compound: CC1=C(C=C(C=C1)NC(=O)C2=CC(=CC=C2)N(C)C)NC(=O)C3=CC=C(C=C3)O
In short: as §1

[3] = compound: CC1=CC=C(C=C1)SC2=C3C=C(SC3=CN=C2)C(=O)N
In short: as §1

[4] = compound: CC1=NC(=CC=C1)C2=C(N=C(N2)C(C)(C)C)C3=CC4=NC=CN=C4C=C3
In short: as §1

[5] = compound: CCCCN(Cc1ccc(C(=O)NO)cc1)C(=O)Nc1ccccc1 [Nexturastat A]
In short: as §1

[6] = compound: CCCS(=O)(=O)Nc1ccc(F)c(C(=O)c2c[nH]c3ncc(-c4ccc(Cl)cc4)cc23)c1F [vemurafenib]
In short: as §1

[7] = compound: CCCS(=O)(=O)Nc1ccc(F)c(C(=O)c2c[nH]c3ncc(Cl)cc23)c1F
In short: as §1

[8] = compound: CCCc1cc(C)[nH]c(=O)c1CNC(=O)c1cc(-c2ccnc(N3CCN(C)CC3)c2)cc2c1cnn2C(C)C
In short: as §1

[9] = compound: CCN(CC)Cc1ccc2cc(COC(=O)Nc3ccc(C(=O)NO)cc3)ccc2c1 [givinostat]
In short: as §1

[10] = compound: CCN(CCCOc1ccc2c(Nc3cc(CC(=O)Nc4cccc(F)c4)[nH]n3)ncnc2c1)CCOP(=O)(O)O [barasertib]
In short: as §1

[11] = compound: CC[C@@H]1C(=O)N(C)c2cnc(Nc3ccc(C(=O)NC4CCN(C)CC4)cc3OC)nc2N1C1CCCC1
In short: as §1

[12] = compound: CC[C@@H]1C(=O)N(C)c2cnc(Nc3ccc(C(=O)N[C@H]4CC[C@H](N5CCN(CC6CC6)CC5)CC4)cc3OC)nc2N1C(C)C [volasertib]
In short: as §1

[13] = compound: CC[C@H](C)N1C=C(C2=C(C=C(C=C21)C3=CN=C(C=C3)N4CCNCC4)C(=O)NCC5=C(C=C(NC5=O)C)C)C
In short: as §1

[14] = compound: CC[C@H](C)[C@@H](C(=O)N[C@@H]([C@@H](C)O)C(=O)N[C@@H](CC(C)C)C(=O)[C@]1(CO1)C)NC(=O)[C@H]([C@@H](C)CC)N(C)C(=O)C [epoxomicin]
In short: as §1

[15] = compound: CCn1c(C(=O)N(C2CC2)C2CC2)cc2c3c(ncn3C)c(Nc3cc(C)n(C)n3)nc21
In short: as §1

[16] = compound: CCn1cc(-c2ccnc3[nH]c(-c4cccc(CN(C)C)c4)cc23)c(-c2ccc(NC(=O)N(C)C)cc2)n1
In short: as §1

[17] = compound: CN(C)CC(=O)Nc1ccc2[nH]c(=O)c3ccccc3c2c1
In short: as §1

[18] = compound: CN(CCOC1=CC=C(C=C1)C[C@H]2C(=O)NC(=O)S2)C3=CC=CC=N3 (racemic) [rosiglitazone]
In short: as §1

[19] = compound: CN1C2=C(C3=C1C(=O)N(N=C3)CC4=CC(=CC=C4)N)SC(=C2)S(=O)C
In short: as §1

[20] = compound: CN1CCC(CNc2ccc3ncc(-c4cccc(OC(F)(F)F)c4)n3n2)CC1
In short: as §1

Sequence of UniProt Q8NHH9 (Q8NHH9 whole entry, looked up): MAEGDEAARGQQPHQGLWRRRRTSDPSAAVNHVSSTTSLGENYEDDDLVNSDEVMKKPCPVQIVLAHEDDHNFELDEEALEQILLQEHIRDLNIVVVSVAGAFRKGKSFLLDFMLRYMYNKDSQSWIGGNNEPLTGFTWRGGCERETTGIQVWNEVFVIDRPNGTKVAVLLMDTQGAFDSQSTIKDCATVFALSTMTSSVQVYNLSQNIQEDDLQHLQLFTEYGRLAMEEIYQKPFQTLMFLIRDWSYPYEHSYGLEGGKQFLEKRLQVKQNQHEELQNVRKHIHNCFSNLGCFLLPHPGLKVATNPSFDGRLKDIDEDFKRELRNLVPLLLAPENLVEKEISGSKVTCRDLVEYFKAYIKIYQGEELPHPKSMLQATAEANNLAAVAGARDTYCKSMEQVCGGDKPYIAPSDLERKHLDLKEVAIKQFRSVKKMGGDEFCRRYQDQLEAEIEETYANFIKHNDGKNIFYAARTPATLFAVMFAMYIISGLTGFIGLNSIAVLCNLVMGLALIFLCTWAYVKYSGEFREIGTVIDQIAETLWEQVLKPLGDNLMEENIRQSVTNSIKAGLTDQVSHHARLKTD
Sequence of UniProt Q8N6S5 (Q8N6S5 whole entry, looked up): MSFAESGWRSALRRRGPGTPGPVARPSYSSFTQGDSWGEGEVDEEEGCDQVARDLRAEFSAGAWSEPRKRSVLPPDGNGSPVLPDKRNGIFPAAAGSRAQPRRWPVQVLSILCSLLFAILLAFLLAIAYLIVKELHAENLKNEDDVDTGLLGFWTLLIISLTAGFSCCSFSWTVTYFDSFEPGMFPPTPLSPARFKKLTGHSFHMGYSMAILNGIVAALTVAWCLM
Sequence of UniProt P31749 (P31749 whole entry, looked up): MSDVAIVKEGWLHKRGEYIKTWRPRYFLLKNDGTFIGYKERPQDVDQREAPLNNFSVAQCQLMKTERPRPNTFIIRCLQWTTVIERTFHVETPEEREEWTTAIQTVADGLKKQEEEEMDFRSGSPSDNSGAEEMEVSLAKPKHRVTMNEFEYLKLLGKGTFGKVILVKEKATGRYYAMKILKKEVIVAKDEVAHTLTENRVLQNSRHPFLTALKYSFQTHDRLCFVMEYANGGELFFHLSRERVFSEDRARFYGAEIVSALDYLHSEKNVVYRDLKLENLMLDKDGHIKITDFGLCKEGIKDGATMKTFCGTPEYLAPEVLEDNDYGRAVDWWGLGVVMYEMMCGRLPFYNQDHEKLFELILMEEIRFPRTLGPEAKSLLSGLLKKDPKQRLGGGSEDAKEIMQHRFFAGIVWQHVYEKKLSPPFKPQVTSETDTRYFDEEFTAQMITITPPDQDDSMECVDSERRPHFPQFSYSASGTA
Sequence of UniProt Q9Y487 (Q9Y487 whole entry, looked up): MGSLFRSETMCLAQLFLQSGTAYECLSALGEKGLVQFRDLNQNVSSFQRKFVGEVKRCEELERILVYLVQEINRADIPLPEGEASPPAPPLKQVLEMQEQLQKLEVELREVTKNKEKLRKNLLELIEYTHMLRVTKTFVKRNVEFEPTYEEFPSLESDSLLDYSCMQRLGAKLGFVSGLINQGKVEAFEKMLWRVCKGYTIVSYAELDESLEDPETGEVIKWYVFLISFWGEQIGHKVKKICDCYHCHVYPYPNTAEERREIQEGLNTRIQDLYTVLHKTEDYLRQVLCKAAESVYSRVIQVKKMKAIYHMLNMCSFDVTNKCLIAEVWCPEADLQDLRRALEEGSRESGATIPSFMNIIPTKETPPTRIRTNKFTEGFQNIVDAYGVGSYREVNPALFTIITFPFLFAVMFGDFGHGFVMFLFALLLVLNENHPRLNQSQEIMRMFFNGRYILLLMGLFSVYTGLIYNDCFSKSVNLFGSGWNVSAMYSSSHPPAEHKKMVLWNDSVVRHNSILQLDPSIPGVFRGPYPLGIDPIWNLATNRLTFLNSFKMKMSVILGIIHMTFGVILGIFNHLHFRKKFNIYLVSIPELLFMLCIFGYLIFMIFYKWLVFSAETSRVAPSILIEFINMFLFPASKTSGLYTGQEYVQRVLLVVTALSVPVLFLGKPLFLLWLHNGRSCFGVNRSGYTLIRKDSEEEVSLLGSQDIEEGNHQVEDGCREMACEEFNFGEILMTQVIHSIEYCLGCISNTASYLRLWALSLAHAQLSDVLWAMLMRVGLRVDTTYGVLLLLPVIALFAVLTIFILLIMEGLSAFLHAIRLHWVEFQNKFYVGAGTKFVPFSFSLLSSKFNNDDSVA
Sequence of UniProt P11310 (P11310 whole entry, looked up): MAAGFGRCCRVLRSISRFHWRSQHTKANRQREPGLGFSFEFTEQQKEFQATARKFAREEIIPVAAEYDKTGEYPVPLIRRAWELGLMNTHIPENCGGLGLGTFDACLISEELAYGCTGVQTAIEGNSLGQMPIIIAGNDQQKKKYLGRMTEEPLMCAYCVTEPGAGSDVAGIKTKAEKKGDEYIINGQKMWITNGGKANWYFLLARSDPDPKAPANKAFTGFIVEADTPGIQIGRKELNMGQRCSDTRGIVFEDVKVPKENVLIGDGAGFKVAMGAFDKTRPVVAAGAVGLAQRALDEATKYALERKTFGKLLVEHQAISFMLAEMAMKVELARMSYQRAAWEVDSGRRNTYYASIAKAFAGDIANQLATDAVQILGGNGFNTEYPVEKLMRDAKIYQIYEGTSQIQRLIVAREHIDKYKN
Sequence of UniProt P42025 (P42025 whole entry, looked up): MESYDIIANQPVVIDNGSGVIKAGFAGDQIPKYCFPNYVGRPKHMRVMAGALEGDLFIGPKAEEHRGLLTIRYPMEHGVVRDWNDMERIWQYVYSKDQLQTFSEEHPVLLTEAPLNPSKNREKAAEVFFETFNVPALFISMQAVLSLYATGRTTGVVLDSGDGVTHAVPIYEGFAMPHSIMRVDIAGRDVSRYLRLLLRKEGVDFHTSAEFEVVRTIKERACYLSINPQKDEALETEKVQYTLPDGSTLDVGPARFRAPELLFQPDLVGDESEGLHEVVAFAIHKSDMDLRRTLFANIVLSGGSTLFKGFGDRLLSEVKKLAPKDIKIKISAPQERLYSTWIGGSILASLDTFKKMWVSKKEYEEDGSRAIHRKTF
Sequence of UniProt Q07960 (Q07960 whole entry, looked up): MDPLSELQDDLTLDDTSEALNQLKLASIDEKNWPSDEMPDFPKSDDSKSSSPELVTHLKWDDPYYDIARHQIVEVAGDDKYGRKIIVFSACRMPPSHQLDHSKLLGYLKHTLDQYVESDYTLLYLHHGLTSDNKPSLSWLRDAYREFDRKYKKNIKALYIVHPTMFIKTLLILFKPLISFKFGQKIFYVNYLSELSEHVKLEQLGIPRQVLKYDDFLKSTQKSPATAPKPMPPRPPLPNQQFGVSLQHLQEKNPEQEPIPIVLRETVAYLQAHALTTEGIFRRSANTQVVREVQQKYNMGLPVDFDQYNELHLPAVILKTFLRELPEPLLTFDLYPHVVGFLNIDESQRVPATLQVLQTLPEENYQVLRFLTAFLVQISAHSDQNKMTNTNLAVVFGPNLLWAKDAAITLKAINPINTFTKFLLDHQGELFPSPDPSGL
Sequence of UniProt P55263 (P55263 whole entry, looked up): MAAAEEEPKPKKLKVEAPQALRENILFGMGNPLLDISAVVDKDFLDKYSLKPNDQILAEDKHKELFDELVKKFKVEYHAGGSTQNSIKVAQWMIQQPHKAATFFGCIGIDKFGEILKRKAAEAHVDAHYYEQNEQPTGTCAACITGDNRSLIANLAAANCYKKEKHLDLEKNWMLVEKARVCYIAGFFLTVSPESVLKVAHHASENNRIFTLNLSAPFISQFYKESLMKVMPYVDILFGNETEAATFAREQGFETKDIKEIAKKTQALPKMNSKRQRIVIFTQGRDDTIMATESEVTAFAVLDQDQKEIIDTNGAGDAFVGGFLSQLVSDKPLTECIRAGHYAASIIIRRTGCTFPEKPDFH

Target | log2 fold change [1] | log2 fold change [2] | log2 fold change [3] | log2 fold change [4] | log2 fold change [5] | log2 fold change [6] | log2 fold change [7] | log2 fold change [8] | log2 fold change [9] | log2 fold change [10] | log2 fold change [11] | log2 fold change [12] | log2 fold change [13] | log2 fold change [14] | log2 fold change [15] | log2 fold change [16] | log2 fold change [17] | log2 fold change [18] | log2 fold change [19] | log2 fold change [20]
ATP6V0A2 (UniProt Q9Y487) | 0.021 | 0.016 | 0.006 | -0.013 | 0.024 | 0.026 | 0.014 | 0.014 | 0.02 | 0.008 | -0.039 | -0.039 | 0.067 | 0.043 | 0.007 | 0.028 | -0.034 | -0.037 | 0.006 | -0.169
ACADM isoform 2 (UniProt P11310) | -0.018 | -0.024 | 0.001 | 0.017 | 0.009 | 0.009 | -0.015 | -0.042 | -0.033 | 0 | -0.045 | -0.03 | -0.015 | 0.015 | 0.014 | -0.042 | -0.024 | 0.008 | -0.078 | -0.011
AKT1 (UniProt P31749) | 0.118 | -0.105 | -0.035 | 0.019 | 0.145 | -0.227 | 0.008 | 0.049 | 0.133 | -0.03 | 0 | -0.503 | 0.068 | 0.158 | -0.119 | -0.08 | 0.133 | 0.257 | 0.107 | 0.222
ADK (UniProt P55263) | 0.03 | -0.027 | 0 | -0.011 | -0.04 | -0.013 | -0.046 | 0.106 | -0.076 | -0.026 | 0.338 | 0.359 | -0.095 | -0.011 | 0.097 | -0.026 | -0.018 | -0.017 | -0.085 | 0.184
ARL6IP6 (UniProt Q8N6S5) | -0.112 | -0.038 | 0.009 | -0.071 | 0.106 | 0 | 0.049 | 0.034 | 0.099 | -0.048 | 0.154 | -0.007 | -0.043 | -0.086 | -0.074 | 0.004 | 0.004 | 0.005 | 0.029 | 0.01
ATL2 (UniProt Q8NHH9) | 0.022 | -0.107 | -0.013 | 0.029 | 0.037 | -0.004 | 0.005 | -0.104 | 0.023 | 0.019 | 0.031 | 0.037 | 0.066 | 0.092 | -0.051 | -0.127 | 0.028 | 0.017 | -0.078 | -0.032
ACTR1B (UniProt P42025) | -0.056 | -0.124 | 0.001 | -0.003 | -0.134 | -0.029 | -0.022 | -0.009 | 0.006 | 0.031 | 0.081 | 0.048 | 0.01 | -0.008 | -0.014 | -0.581 (active) | 0.021 | -0.033 | -0.089 | 0.306
ARHGAP1 (UniProt Q07960) | -0.024 | -0.022 | -0.009 | 0.012 | 0.03 | 0.002 | 0.052 | -0.018 | -0.014 | 0.006 | 0.014 | -0.027 | 0.021 | 0.013 | -0.006 | -0.082 | -0.007 | 0.03 | -0.014 | 0.19
